Source: PubChem
S2 tox = cell viability loss in ATXN counter-screen; S2 cells (HEK-293 line with an ATXN2-luciferase reporter) viability, CellTiter-Fluor protease fluorescence, 24 h; Potency, µM (series often up to 56.7 µM), hits mostly cytotoxic; 400,000 compounds, 0.49% hits; also: potency is read from the fitted curve at half-maximal effect; nearly all actives have a fitted effect of over 40% in size
ATXN2 expr inh = ATXN2 expression inhibition | HEK-293 ATXN2-luciferase reporter, luminescence, 24 h | Potency, µM (highest dose often 57 µM), for the others: at the highest dose activity change, negative = inhibition, actives largely listed as inhibitors | 360,000 compounds, 0.72% hits | AID 1745845; also: potency is read from the fitted curve at half-maximal effect; % is scaled to controls: 0 for no effect and ±100 for the full control effect; nearly all actives have a fitted effect of over 55% in size
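qHTS (up to 57 uM final) was run with 24 h compound exposure of reporter cells at 37 °C. Each well was multiplexed: SteadyGlo luminescence measured ATXN2-luciferase expression after a fluorogenic Gly-Phe-AFC viability readout (25 uM final).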
TGFb SMAD3 inh = inhibitors of TGF-b signaling; Potency, µM (titrated, usually from 46.1 µM), for inactives: at the top dose activity, negative = inhibition, most hits filed as inhibitors; AID 588855; 410,000 compounds, 1.2% hits; HepG2 CAGA-GFP TGF-b/SMAD3 reporter, GFP fluorescence, 18 h; TGF-beta stimulated, 500 pg/mL final; also: potency is read from the fitted curve at half-maximal effect; % is scaled to controls: 0 for no effect and ±100 for the full control effect; nearly all actives have a fitted effect of over 65% in size
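HEPG2 CAGA-GFP cells (1000/well, DMEM with 1% FBS) were pre-incubated 2 h at 37 degrees C, given compound by pin tool, then stimulated with TGF-beta at 500 pg/mL final for 18 h before per-cell GFP fluorescence imaging.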
IL-1B inflam inh = inhibitors of inflammasome signaling (IL-1 beta secretion). THP-1 LPS/ATP IL-1B secretion, AlphaLISA, 16 h; hits give low values. AID 743279. 360,000 compounds, 4.7% hits. activity change, % at 57.5 µM; in the data active = activity change below about -50%; inconclusive = mostly about -30% to -49%; also: % is scaled to controls: 0 for no effect and ±100 for the full control effect
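Secreted IL-1B measured by AlphaLISA bead assay after 16 h compound exposure of THP-1 cells; compounds (final up to 57.5 uM) added 1 h before LPS (250 ng/mL) and ATP (1.25 mM) stimulation; lower signal means less secretion.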
HepG2 tox = counter-screen for TGF-b inhibitors: cytotoxicity in HepG2 cells. HepG2 CAGA-GFP viability, ATP luminescence, 18 h. AID 588856. Potency, µM (titrated, usually from 46.1 µM), without a hit: at the highest dose activity change, negative = cytotoxicity, hits mostly cytotoxic. 410,000 compounds, 0.76% hits; also: potency is read from the fitted curve at half-maximal effect
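CellTiter-Glo luminescence gave cytotoxicity after 18 hours at 37 degrees C. The cells were HepG2 CAGA-GFP in 1% FBS DMEM, stimulated with 500 pg/mL TGF-beta after compound addition. %Activity was normalised to no-cell wells (complete cell-killing) and DMSO (no toxicity), and curves were fitted and classified.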
Starred values were filed as active, the others as inactive; i = inactive; ? = inconclusive; · = no result shown. Hits are enriched below; roughly 5.7% of the tested compounds scored in any of these assays. Unless noted, calls follow the shape of the dose curve; as a rule, active = well fitted curve in the direction sought with a large enough effect; inconclusive = small, poorly fitted or top-dose-only effect, or another doubt; inactive = no such curve, though single readings can be large; an effect the other way counts as inactive or inconclusive.

SMILES | S2 tox | ATXN2 expr inh | TGFb SMAD3 inh | IL-1B inflam inh | HepG2 tox
O/N=C/c1ccccc1OCc1ccc(Cl)cc1 | i | 43.2% | -11.8% | -95.8* | -23.8%
CN(C)c1ccc(C(CNC(=O)c2ccccc2Cl)N2CCCC2)cc1 (stereo unspecified) | · | · | ? | · | -16.3%
CCN1CCN(Cc2ccc(NC(=O)c3ccc(C)c(NC(=O)c4nccnc4N)c3)cc2C(F)(F)F)CC1 | ? | 28.2µM* | ? | -92.7* | -117.6%
O=C(C[N+]12CN3CN(CN(C3)C1)C2)c1ccc(O)c(O)c1 | · | · | 8.7% | · | -20.6%
Clc1ccc(-c2c[n+](Cc3ccc(Br)cc3)c3n2CCCCC3)cc1 | i | -32.5% | -15.0% | -62.0* | -11.4%
CCc1nc2ccccc2c(C(=O)Oc2cccc3cccnc23)c1C | i | 10.7% | 0.0% | 9.9 | -21.3%
CCOc1ccc(NCc2cccn2-c2nnc(N3CCC(C(=O)NCCc4ccc(OC)c(OC)c4)CC3)s2)cc1 | · | · | · | · | -29.5%
C#CCN(C[C@@H]1[C@@H](OC(=O)NCc2ccccc2F)[C@@H](OC(=O)NCc2ccccc2F)Cn2c(=O)ccc(=O)n21)S(=O)(=O)c1ccc(C)cc1 | 3.98µM* | 3.98µM* | 11.2µM* | -111.3* | 12.6µM*
COc1ccc(OCCN2CCC(C(=O)NC(c3ccc(OC)cc3)c3ccccn3)CC2)cc1 (stereo unspecified) | i | 2.3% | 0.0% | -7.8 | -24.1%
COc1ccc(Cl)c(N2CCN(CCCNC(=O)Nc3ccc(C)cc3)CC2)c1 | i | -27.7% | ? | -56.0* | -49.7%
Cc1ccc(/C=N/NC(=O)CCCOc2ccc(Cl)cc2Cl)cc1 | ? | -34.2% | -1.3% | -77.0* | -62.1%
C(=C\c1ccccn1)/c1ccccc1 | · | · | ? | · | -32.2%
COc1cc(C2NC(=S)NC(c3ccccc3)=C2C(C)=O)cc(Cl)c1OCC(=O)O (stereo unspecified) | i | 1.6% | -2.1% | 5.0 | 8.8%
CSCCC(NS(=O)(=O)c1cccc(C(F)(F)F)c1)C(=O)N1CCN(C(=O)c2ccco2)CC1 (stereo unspecified) | i | 10.7% | 1.1% | 11.6 | -10.7%
CCOC(=O)c1c(NC(=O)COC(=O)c2ccc(C)s2)sc2c1CC(C)(C)NC2(C)C | i | -29.2% | 9.0% | -59.3* | -29.2%
O=C(NCc1cc2ccccc2[nH]1)c1ccccc1F | i | 3.1% | 1.2% | -63.7* | -33.3%
O=C1CCCc2cc(S(=O)(=O)N3CCCC(C(=O)Nc4ccc(F)c(Cl)c4)C3)ccc2N1 (stereo unspecified) | ? | ? | -12.7% | · | -37.0%
CCc1ccc(OC(=O)/C=C/c2ccco2)cc1 | i | -4.4% | -5.0% | 45.6 | 0.1%
Cc1nn(-c2ccccn2)c2c1-c1nc(N)sc1CC2 | · | · | -7.4% | · | -7.7%
CCCS(=O)(=O)NCc1c(C)ncc2c1CCN(C(=O)/C=C/c1ccc(F)cc1F)C2 | i | · | · | · | ·
CCN(CC)CCOC(=O)C(Cc1ccco1)Cc1cccc2ccccc12 (stereo unspecified) | i | -12.3% | -24.5% | -57.1* | -30.5%
CC(C)CCN1CCC(n2nccc2NC(=O)c2ccc3c(c2)OCO3)CC1 | i | 5.3% | 11.6% | -66.9* | -1.0%
CC(=O)Nc1ccc(NC(=O)CSc2nc3ccccc3c(=O)n2CCCN2CCOCC2)cc1 | ? | -8.4% | -3.8% | 4.3 | -0.4%
Cc1ccc(S(=O)c2snnc2C)cc1 (stereo unspecified) | i | 36.5% | 8.5% | -17.9 | -0.8%
COc1cccc(C2=CC(c3cc(OC)ccc3OC)n3nnnc3N2)c1 (stereo unspecified) | i | -26.8% | ? | -76.6* | -1.6%
COc1ccc2cc(-c3nc4ccc(C(=O)O)cc4[nH]3)c(=O)oc2c1 | · | ? | -5.9% | · | -1.6%
O=C(Nc1cccc(O)c1)c1ccc([N+](=O)[O-])cc1Cl | i | 52.9% | 1.0% | 14.8 | 1.3%
CC1CN(c2ccc([N+](=O)[O-])c(NCCOc3ccccc3)c2)CCN1 (stereo unspecified) | ? | 0.0% | ? | -61.6* | -48.8%
O=C(c1ccccc1)c1ccc(OCC(O)CNCc2ccc(F)cc2)cc1 (stereo unspecified) | · | -16.1% | ? | -72.0* | -57.5%
